Among the data in PubChem BioAssay (NCI) are growth values, retold here.

About 83,000 compounds went through this panel and 20% of them were active in at least one assay; those are over-represented in the sample as a whole.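 Negative percent growth values reflect cell death: -40 means 40% of the cells present at the start died, and -100 means all died.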 Active and inactive are the calls of the source.

The subject of this assay is OVCAR-8 ovarian. As to the kind of experiment: NCI-60 one-dose screen, 48 h (100 = growth as untreated, 0 = no growth, -100 = all killed). Conditions: 10 µM unless noted. How it is done: Growth inhibition of the OVCAR-8 human tumor cell line is measured as a screen for anti-cancer activity. Cells are grown in 96 well plates and exposed to the test compound for 48 hours. Compounds are tested at a single concentration, which is 10^-5 M for most compounds. The reported endpoint is percent growth (GI% or GIPRCNT), where numbers from 0 - 100% represent growth inhibition, and numbers from -100% - 0 represent cell death. For example, a value of 40 represents 60% growth inhibition. A value of 0 means no net growth occurred over the course of the experiment. A value of -40 indicates 40% of cells at the beginning of the experiment died by the end of the experiment. A value of -100 means all cells are dead at the end of the experiment.
NCI-60 Human Tumor Cell Lines Screen was performed using the standard one-dose NCI protocol, which is described in more detail at https://dtp.cancer.gov/discovery_development/nci-60/default.htm.
Compounds with GIPRCNT values below 10 were considered active. Activity score was based on GIPRCNT using the following formula: […]
Score is 0 for GIPRCNT values of 100 or above, 50 for GIPRCNT values of 0, and 100 for GIPRCNT values of -100.
As to `O=[N+]([O-])c1ccc(S(=O)(=O)N2CCN(c3ccnc4cc(Cl)ccc34)CC2)c([N+](=O)[O-])c1`, the growth was 97.1% (inactive).

Consider `COc1cc(CNC(=O)CCSc2nc3ccccc3c(=O)n2Cc2cc(OC)c(OC)c(OC)c2)cc(OC)c1OC`, for which the growth is 48.2% (inactive).

Regarding `C=C1C(=O)O[C@H]2[C@H]1CC/C(Cn1cc(-c3ccsc3)nn1)=C\CC[C@@]1(C)O[C@@H]21`, the growth is -4.45% (active).

For the compound `CCN1C(=O)N(CC)C2C1NN=c1s/c(=C\c3ccccn3)c(=O)n12` (stereo not given), the growth is 31.2% (inactive).

`CCC1=C[C@@H]2CN(C1)Cc1c([nH]c3ccccc13)[C@@](C(=O)OC)(c1cc3c(cc1OC)N(C=O)[C@H]1[C@@](O)(C(=O)OC)[C@H](OC(C)=O)[C@]4(CC)[C@@H]5C[C@@H]5CN5CC[C@]31[C@@H]54)C2`: the growth is 8.45% (active).

In the case of `COc1ccc(-n2cnc3c(sc4ncc(Cl)cc43)c2=O)cc1`, the growth is 87.9% (inactive).

With `CCCC1OC(c2ccc(C(C)C)cc2)OCC1CC` (stereo not given), the growth was 96.7% (inactive).

Consider `CCn1cc(C2NC(=O)c3cc(F)ccc3N2)c2cccc(Cl)c21` (stereo not given), for which the growth was -35.9% (active).

For `CC1(C)OC2COC3(C(=O)O)OC(C)(C)OC3C2O1` (stereo not given), the growth was 108% (inactive).

As to `COC1=CC(c2ccc[nH]2)=N/C1=C\c1[nH]c(C)c(CCCn2cc(CCCCCCCCC[C@@H]3Cc4cc(O)ccc4C4CC[C@]5(C)[C@@H](O)CC[C@H]5C43)nn2)c1C` (stereo not given in full), the growth is 70.4% (inactive).

For `O=C(Cc1n[nH]c(=O)c2ccccc12)OCc1c(Cl)cccc1Cl`, the growth is 102% (inactive).

For the compound `COc1ccc(NC(=O)c2cc3ccccc3nc2Nc2cc(OC)c(OC)c(OC)c2)cc1`, the growth is 41.9% (inactive).

For `CCn1c(=O)c2c(=O)c3c4c(oc3oc2c2ccccc21)C(=O)c1ccccc1C4=O`, the growth is 10.2% (inactive).

On to `O=C1N=C(c2c(-c3[nH]c(=O)c4ccc(Br)cc4c3O)c(O)c3ccccc3c2O)C(=O)c2cc(Br)ccc21`, for which the growth was -23.5% (active).

Regarding `C[N+](C)(C)c1ccc(CC2c3ccccc3-c3ccccc32)cc1`, the growth is 85.7% (inactive).

On to `COc1cc(OC)c(C(=O)/C=C/c2ccc(C(F)(F)F)cc2)c(OC)c1`, for which the growth is 40.3% (inactive).

Turning to `COc1cc(CCn2nnc3c(Nc4ccc(N5CCOCC5)cc4)ncnc32)cc(OC)c1`, the growth is 109% (inactive).

Consider `Cc1ccc(Cn2c(-c3nonc3N)nc3ccccc32)cc1`, for which the growth is 88.3% (inactive).

As to `NC(=O)c1ccc2c(c1)OCO2`, the growth is 108% (inactive).

In the case of `O=C(CCCn1c(=O)c2sc3ccccc3c2n2nnc(-c3ccccc3)c12)NCCc1cnc[nH]1`, the growth is -28.5% (active).

With `CC1Cc2c(N(C)C)ncnc2N(C)c2ccc(O)cc21` (stereo not given), the growth was 103% (inactive).

Regarding `COc1ccc(OC)c(C(=O)c2oc3ccc(Br)cc3c2N)c1`, the growth is 16.6% (inactive).

As to `CC(Br)C(Br)c1cc2c(cc1Br)OCO2` (stereo not given), the growth was 100% (inactive).

As for `COc1cc2c3c(c(=O)oc2cc1OS(=O)(=O)c1ccc(C(F)(F)F)cc1)CCCCC3`, the growth is 93.8% (inactive).

As to `C=CCc1cc(Cl)cc2c(OC(C)=O)c(C(C)=O)c(-c3ccccc3)nc12`, the growth was 113% (inactive).

Consider `COc1cc(C2C=C(C)N=C3SC=C(C)N32)cc(OC)c1OC` (stereo not given), for which the growth is 9.1% (active).

Take `CCC1CCc2nc3sc(C(=O)Nc4ccccc4C)c(N)c3cc2C1` (stereo not given): the growth is 57.3% (inactive).

`O=C1CCCCN1CCCCC#Cc1ccccc1C#Cc1ccccn1`: the growth was 113% (inactive).

In the case of `Cc1cc2c(C(C)C)c(O)c(O)c(C=NCCCCCCC(=O)O)c2c(O)c1-c1c(C)cc2c(C(C)C)c(O)c(O)c(C=NCCCCCCC(=O)O)c2c1O`, the growth was 30.6% (inactive).

With `COc1cc(-c2n[nH]nc2-c2ccc3c(c2)OCCO3)cc(OC)c1OC`, the growth was 9.51% (active).

For `O=C1Nc2ccc(Br)cc2C1=N/C=c1\[nH]c(=O)/c(=C/c2ccc(Cl)cc2)s1`, the growth was 93.6% (inactive).

Turning to `CCN1C(=O)N(CC)C2Nn3c(s/c(=C\c4cccc(F)c4)c3=O)=NC21` (stereo not given), the growth was 77.4% (inactive).

Turning to `COC(=O)c1ccc2nc(-c3cc4ccccc4n3C)n(CCCCOc3cc4c(cc3OC)C(=O)N3CCC[C@H]3C=N4)c2c1`, the growth was 16.5% (inactive).

In the case of `N#Cc1c(NC(=O)c2ccc([N+](=O)[O-])o2)[n+]([O-])c2cc(F)c(F)cc2[n+]1[O-]`, the growth is 68% (inactive).

For the compound `COc1cc(Cn2c(SCCC(=O)Nc3ccc(F)cc3)nc3ccccc3c2=O)cc(OC)c1OC`, the growth is 84.1% (inactive).

Take `CCc1c(C(=O)Nc2ccc3ccccc3c2)[nH]c(C)c1C(C)=O`: the growth was 104% (inactive).

As for `Cc1cc(C(=O)CSc2nc3ccccc3c(=O)[nH]2)c(C)n1C`, the growth was 96.4% (inactive).

Regarding `O=C(Nc1cccc(C(F)(F)F)c1)Nc1ccc(OCc2nnc(-c3ccccc3)o2)c(F)c1`, the growth was 38.5% (inactive).

Consider `Clc1nc2ccccc2nc1CI`, for which the growth is 90.4% (inactive).

`COc1cc(Cn2c(SCC(=O)Nc3ccc(Cl)cc3)nc3ccccc3c2=O)cc(OC)c1OC`: the growth was 62.9% (inactive).
